Where “and” joins values, the source holds several entries; their conditions need not be identical. Equal entries are not always repeated. Records with an inconclusive call do not appear. More than one record can exist for a structure, and the calls need not agree. Calls of active or inactive are those of the source. Unless noted, the call rests on the fitted dose curve; in most records, active means well fitted curve in the direction sought with a large enough effect in the repeat runs; inconclusive means weak or mixed curves; inactive means no such curve, though single readings can be large; an effect the other way counts as inactive or inconclusive.

Assay [1] addresses Thyrotropin-releasing hormone receptor (Homo sapiens) (UniProt P34981). The assay is described as follows: qHTS assay to identify small molecule agonists of the thyrotropin-releasing hormone receptor (TRHR) signaling pathway (AID 1346891; calls by dose curve; further: series mostly up to about 58 µM). Put shortly:
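Screening of agonists relied on calcium signalling in HEK293 cells expressing human TRHR: dye loading 2 h at 37 °C preceded compound addition and a 3-min fluorescence time course.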
In general terms: qHTS replaces the single test concentration by a dilution series.

Assay [2] in a line: Human pregnane X receptor (PXR) small molecule agonists, qHTS cell viability counter screen (AID 1346977). Further: nearly all actives have a fitted effect of over 50% in size. An outline of the steps: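 Tox21 qHTS format; PXR-Luc HepG2, 2,000/well, charcoal-stripped FBS 5%. Cpd exposure 24hr. Read: CellTiter-Fluor fluorescence, multiplexed with luciferase.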
The nature of assay [3]: Caspase-3/7 induction in CHO-K1 cells by small molecules, qHTS cell viability counter screen (AID 1346979). Further: nearly all actives have a fitted effect of over 35% in size. Further: potency means the concentration at half of the fitted maximal effect. An outline of the steps:
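CellTiter-Fluor viability check, qHTS format: wild-type CHO-K1, 16hr compound treatment, 1hr reagent incubation, fluorescence read.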

Assay [4] in a line: Caspase-3/7 induction in CHO-K1 cells by small molecules, qHTS assay (AID 1346980). Further: nearly all actives have a fitted effect of over 15% in size. Put shortly:
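Wild-type cells were seeded at 1,500 per well and settled 5 hr at 37 C, 5% CO2, then exposed to DMSO-dissolved compounds for 17 hr. Caspase-Glo 3/7 reagent was added, and luminescence was read after 30min at room temperature.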

The nature of assay [5]: Caspase-3/7 induction in HepG2 cells by small molecules, qHTS cell viability counter screen (AID 1346981). Further: series mostly up to about 92 µM; nearly all actives have a fitted effect of over 30% in size. Put shortly:
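The parent HepG2 line is plated at 2,000 cells per well and rested 5 hr before compound pinning from DMSO stocks. Following a 16-hr treatment at 37 C, a fluorogenic live-cell substrate (CellTiter-Fluor) reports viability after 1 hr.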

For assay [6], the target named is Nuclear receptor subfamily 1 group I member 2 (Homo sapiens) (UniProt O75469). Nature of the assay: Human pregnane X receptor (PXR) small molecule agonists, qHTS assay (AID 1346982). Further: nearly all actives have a fitted effect of over 35% in size. Further: potency means the concentration at half of the fitted maximal effect. Put shortly:
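After plating in 5% charcoal-stripped FBS and a 5 hr rest, PXR-Luc HepG2 cells received compounds in DMSO. Following 24 hr at 37 C, ONE-Glo was added and light output read.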

Assay [7] addresses Cytochrome P450 2C19 (Homo sapiens) (UniProt P33261). The assay is described as follows: Cytochrome P450 Family 2 Subfamily C Member 19 (CYP2C19) small molecule antagonists: luciferase reporter qHTS assay (AID 1671197). Further: nearly all actives have a fitted effect of over 65% in size. Further: potency means the concentration at half of the fitted maximal effect. An outline of the steps:
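Inhibition of CYP2C19 was scored from loss of luminescence in a P450-Glo proluciferin substrate assay, NADPH-started and run 1 h at 37C, with ketoconazole as positive control.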
(A reporter such as luciferase makes a cellular process visible.)

Assay [8] addresses Cytochrome P450 2C9 (Homo sapiens) (UniProt P11712). The assay is described as follows: Cytochrome P450 Family 2 Subfamily C Member 9 (CYP2C9) small molecule antagonists: luciferase reporter qHTS assay (AID 1671198). Further: nearly all actives have a fitted effect of over 50% in size. Further: potency means the concentration at half of the fitted maximal effect. Put shortly: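 CYP2C9 activity was measured with a P450-Glo proluciferin substrate. Enzyme–substrate mix was held with compound for 10 min at room temperature, then NADPH regeneration solution was added for 1 h at 37C. Luciferin product was read as luminescence.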

Assay [9] has as its target Cytochrome P450 1A2 (Homo sapiens) (UniProt P05177). Nature of the assay: Cytochrome P450 Family 1 Subfamily A Member 2 (CYP1A2) small molecule antagonists: luciferase reporter qHTS assay (AID 1671199). Further: nearly all actives have a fitted effect of over 50% in size. Further: potency means the concentration at half of the fitted maximal effect. Put shortly:
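Quantitative high-throughput format using the P450-Glo CYP1A2 system. Reaction initiated by NADPH regeneration solution, 1 h at room temperature, then stopped with detection reagent; luminescence measured 20 min later.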

Assay [10] concerns the target Cytochrome P450 3A4 (Homo sapiens) (UniProt P08684). The assay is described as follows: Cytochrome P450 Family 3 Subfamily A Member 4 (CYP3A4) small molecule antagonists: luciferase reporter qHTS assay (AID 1671201). Further: nearly all actives have a fitted effect of over 50% in size. Further: potency means the concentration at half of the fitted maximal effect. An outline of the steps:
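Proluciferin-to-luciferin conversion by CYP3A4, NADPH-regenerated, 1 h RT; luminescence read as RLU. Ketoconazole as control.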

Assay [11] deals with Nuclear receptor subfamily 1 group I member 2 (Rattus norvegicus) (UniProt Q9R1A7). The assay is described as follows: Rat pregnane X receptor (rPXR) activation by small molecules, qHTS assay (AID 1346983). Further: nearly all actives have a fitted effect of over 20% in size. Conditions: rPXR luciferase reporter cells, One-Glo luminescence, 24 h; max activation: stronger effect = higher value. An outline of the steps: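 Cell-based rPXR luciferase reporter assay, 2,000 cells per well, rested 5hr at 37 C before compound addition in DMSO, then 24 hr at 37 C. One-Glo reagent was added and luminescence read after 30 min at room temperature.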
Chain of Nuclear receptor subfamily 1 group I member 2 (Rattus norvegicus) (Q9R1A7 whole entry, looked up): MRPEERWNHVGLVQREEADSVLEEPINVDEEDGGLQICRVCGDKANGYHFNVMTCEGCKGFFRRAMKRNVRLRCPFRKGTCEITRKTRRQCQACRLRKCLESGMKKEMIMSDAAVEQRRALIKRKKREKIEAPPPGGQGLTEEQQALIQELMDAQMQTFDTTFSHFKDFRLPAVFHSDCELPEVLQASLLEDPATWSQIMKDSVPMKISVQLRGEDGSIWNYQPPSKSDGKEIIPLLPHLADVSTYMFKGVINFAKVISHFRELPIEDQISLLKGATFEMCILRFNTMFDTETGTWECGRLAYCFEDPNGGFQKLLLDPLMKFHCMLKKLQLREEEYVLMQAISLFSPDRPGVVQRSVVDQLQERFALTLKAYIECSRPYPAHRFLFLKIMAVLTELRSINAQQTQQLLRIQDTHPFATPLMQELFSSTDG

Assay [12] deals with Nuclear receptor subfamily 1 group I member 2 (Homo sapiens) (UniProt O75469). Nature of the assay: CYP3A4 induction through human pregnane X receptor (PXR) by small molecules, qHTS assay (AID 1346984). Further: nearly all actives have a fitted effect of over 40% in size. Put shortly:
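Human PXR activation is tracked via CYP3A4 promoter-luciferase in DPX-2 (HepG2) cells. Compounds treat cells for 24hr at 37C, and luminescence is read after One-Glo.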

For assay [13] the target is unchanged. Nature of the assay: Human pregnane X receptor (PXR) activation by small molecules, qHTS assay (AID 1346985). Further: nearly all actives have a fitted effect of over 40% in size. An outline of the steps:
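DPX-2 cells (HepG2 co-transfected with a PXR response element and a CYP3A4-promoter luciferase construct) were seeded at 2,000 per well, rested 5 hr at 37C, then exposed to DMSO-dissolved compounds for 24 hr. Activation was read as luciferase luminescence.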

Assay [14] has as its target Cytochrome P450 2D6 (Homo sapiens) (UniProt P10635). Nature of the assay: Cytochrome P450 Family 2 Subfamily D Member 6 (CYP2D6) small molecule antagonists: luciferase reporter qHTS assay (AID 1671196). Further: nearly all actives have a fitted effect of over 50% in size. Further: potency means the concentration at half of the fitted maximal effect. An outline of the steps: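 Quantitative HTS of Tox21 chemicals against CYP2D6 using a luminescent proluciferin substrate. After NADPH addition, 1 h room-temperature reaction; luminescence recorded 20 min post detection reagent.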

In assay [15] the target is Voltage-gated inwardly rectifying potassium channel KCNH2 (Homo sapiens) (UniProt Q12809). The assay is described as follows: Human Ether-a-go-go-Related Gene (hERG) channel small molecule antagonists: fluorescence cell-based qHTS assay (AID 1671200). Put shortly:
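Kinetic two-minute fluorescence traces, sampled at 1 s, were collected following thallium stimulus of U2OS cells (1000 per well) that had been cultured overnight at 37 C and loaded with FluxOR II.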
For orientation: hERG is a cardiac potassium channel; its block is linked to QT prolongation.

Assay [16] can be described thus: Caspase-3/7 induction in HepG2 cells by small molecules, qHTS assay (AID 1346978). Further: nearly all actives have a fitted effect of over 15% in size. Put shortly: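 Wild-type HepG2 cells (2,000/well) were settled 5 h at 37 C, 5% CO2, then exposed to compounds in DMSO for 17 h. Caspase-3/7 activity was read by luminescence 30 min after adding Caspase-Glo 3/7 reagent at room temperature.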
On the % scale 0 is the no-effect control and ±100 the full control effect.

Chain of Cytochrome P450 3A4 (Homo sapiens) (P08684 whole entry, looked up): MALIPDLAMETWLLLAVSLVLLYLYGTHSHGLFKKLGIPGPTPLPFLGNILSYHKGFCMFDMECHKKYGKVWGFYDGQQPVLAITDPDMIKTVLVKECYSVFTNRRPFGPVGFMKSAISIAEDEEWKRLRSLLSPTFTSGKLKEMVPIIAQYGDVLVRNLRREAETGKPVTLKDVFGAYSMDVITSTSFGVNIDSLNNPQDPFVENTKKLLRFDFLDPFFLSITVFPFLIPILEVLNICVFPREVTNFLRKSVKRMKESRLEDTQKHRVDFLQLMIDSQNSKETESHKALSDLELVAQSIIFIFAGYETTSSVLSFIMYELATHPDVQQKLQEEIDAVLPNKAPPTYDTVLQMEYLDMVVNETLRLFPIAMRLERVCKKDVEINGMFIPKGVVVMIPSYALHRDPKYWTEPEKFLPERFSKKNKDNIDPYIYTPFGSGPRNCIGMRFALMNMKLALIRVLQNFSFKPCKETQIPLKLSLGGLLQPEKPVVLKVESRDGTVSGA
Chain of Nuclear receptor subfamily 1 group I member 2 (Homo sapiens) (O75469 whole entry, looked up): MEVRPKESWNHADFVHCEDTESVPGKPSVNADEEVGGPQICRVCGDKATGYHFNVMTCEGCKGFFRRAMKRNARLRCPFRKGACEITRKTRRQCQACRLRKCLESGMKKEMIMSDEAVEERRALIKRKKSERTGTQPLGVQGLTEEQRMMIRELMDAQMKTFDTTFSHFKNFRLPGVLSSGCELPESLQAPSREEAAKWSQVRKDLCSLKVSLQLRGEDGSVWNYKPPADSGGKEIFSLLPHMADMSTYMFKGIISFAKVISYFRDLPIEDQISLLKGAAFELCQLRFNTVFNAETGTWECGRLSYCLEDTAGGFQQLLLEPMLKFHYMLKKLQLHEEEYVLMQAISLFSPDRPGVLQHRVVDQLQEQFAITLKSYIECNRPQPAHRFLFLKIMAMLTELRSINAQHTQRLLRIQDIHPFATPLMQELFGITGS
Chain of Cytochrome P450 1A2 (Homo sapiens) (P05177 whole entry, looked up): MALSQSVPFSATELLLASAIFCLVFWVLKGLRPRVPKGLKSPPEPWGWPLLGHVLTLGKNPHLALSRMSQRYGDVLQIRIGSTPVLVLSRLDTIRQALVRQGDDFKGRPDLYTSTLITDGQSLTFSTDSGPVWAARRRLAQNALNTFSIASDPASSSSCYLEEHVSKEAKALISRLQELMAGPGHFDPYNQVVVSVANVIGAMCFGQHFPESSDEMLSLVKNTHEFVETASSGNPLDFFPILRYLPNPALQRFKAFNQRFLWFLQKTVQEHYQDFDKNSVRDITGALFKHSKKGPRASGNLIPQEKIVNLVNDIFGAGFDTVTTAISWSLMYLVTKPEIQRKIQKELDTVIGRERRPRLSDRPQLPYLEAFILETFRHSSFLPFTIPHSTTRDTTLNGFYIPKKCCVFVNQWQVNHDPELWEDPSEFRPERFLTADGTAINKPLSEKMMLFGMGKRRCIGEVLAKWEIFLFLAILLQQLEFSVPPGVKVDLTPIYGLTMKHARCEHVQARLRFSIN
Chain of Thyrotropin-releasing hormone receptor (Homo sapiens) (P34981 whole entry, looked up): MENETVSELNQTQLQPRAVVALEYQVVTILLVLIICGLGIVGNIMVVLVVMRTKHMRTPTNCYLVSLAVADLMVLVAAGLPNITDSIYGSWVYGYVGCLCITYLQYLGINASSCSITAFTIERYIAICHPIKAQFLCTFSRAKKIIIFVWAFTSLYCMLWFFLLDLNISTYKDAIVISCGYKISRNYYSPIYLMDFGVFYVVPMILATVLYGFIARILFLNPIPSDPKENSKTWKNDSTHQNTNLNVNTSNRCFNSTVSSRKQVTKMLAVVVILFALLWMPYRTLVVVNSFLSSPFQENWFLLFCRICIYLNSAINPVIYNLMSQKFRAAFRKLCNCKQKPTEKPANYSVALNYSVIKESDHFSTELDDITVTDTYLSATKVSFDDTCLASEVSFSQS
Chain of Voltage-gated inwardly rectifying potassium channel KCNH2 (Homo sapiens) (Q12809 whole entry, looked up): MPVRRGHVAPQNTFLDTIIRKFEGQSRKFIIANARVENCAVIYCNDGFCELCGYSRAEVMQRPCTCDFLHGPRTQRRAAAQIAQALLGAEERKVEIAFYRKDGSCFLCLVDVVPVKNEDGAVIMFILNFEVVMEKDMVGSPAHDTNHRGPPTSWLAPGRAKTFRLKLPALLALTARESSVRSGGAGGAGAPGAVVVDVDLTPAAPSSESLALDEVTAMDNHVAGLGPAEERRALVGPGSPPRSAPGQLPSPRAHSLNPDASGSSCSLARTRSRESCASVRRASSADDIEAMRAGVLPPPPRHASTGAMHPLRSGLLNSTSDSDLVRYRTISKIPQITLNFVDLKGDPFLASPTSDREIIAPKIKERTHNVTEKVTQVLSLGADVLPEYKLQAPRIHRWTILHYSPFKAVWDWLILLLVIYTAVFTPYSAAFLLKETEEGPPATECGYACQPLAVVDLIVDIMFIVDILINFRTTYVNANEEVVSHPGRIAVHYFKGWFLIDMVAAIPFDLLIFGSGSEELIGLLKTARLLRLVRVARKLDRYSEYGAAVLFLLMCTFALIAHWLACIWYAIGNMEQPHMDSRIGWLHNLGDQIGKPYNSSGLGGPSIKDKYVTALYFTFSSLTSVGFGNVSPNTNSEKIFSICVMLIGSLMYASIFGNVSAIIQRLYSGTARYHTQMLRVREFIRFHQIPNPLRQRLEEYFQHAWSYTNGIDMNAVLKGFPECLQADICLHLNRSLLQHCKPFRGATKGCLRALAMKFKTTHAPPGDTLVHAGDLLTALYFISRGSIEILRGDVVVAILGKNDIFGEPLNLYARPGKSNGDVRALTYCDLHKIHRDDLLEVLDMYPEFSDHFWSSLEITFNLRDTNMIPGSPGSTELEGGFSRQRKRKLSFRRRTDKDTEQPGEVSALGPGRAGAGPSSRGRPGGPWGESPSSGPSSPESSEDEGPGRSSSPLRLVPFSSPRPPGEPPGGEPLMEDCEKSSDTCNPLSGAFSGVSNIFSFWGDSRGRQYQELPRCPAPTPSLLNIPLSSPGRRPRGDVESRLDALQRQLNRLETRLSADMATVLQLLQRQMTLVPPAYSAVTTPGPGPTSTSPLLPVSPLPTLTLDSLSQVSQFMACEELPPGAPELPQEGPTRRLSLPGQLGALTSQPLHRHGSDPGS
Chain of Cytochrome P450 2C19 (Homo sapiens) (P33261 whole entry, looked up): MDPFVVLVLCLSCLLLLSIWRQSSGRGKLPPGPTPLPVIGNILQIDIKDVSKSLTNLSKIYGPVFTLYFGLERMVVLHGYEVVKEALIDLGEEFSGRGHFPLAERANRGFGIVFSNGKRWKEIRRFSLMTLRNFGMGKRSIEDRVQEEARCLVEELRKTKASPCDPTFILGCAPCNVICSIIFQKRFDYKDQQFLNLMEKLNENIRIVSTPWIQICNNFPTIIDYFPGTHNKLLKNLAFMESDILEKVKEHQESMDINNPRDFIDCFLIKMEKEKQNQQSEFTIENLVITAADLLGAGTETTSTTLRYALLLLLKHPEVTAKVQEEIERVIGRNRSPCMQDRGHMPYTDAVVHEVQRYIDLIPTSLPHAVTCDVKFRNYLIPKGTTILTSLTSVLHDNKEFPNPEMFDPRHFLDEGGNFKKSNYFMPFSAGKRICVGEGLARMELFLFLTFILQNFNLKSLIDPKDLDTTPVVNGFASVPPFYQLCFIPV
Chain of Cytochrome P450 2D6 (Homo sapiens) (P10635 whole entry, looked up): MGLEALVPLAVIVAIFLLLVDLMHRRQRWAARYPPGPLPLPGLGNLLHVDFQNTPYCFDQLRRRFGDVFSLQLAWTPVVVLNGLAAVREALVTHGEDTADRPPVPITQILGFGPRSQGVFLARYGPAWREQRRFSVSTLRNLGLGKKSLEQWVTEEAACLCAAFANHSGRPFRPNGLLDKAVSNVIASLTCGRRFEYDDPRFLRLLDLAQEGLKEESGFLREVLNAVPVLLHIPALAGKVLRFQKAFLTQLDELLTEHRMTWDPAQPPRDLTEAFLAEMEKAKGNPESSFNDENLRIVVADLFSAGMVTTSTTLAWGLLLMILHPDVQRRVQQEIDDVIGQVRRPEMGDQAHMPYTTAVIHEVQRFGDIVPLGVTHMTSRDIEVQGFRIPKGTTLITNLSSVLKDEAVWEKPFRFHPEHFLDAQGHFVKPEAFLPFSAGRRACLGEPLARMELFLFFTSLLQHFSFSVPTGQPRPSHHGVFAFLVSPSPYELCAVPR
Chain of Cytochrome P450 2C9 (Homo sapiens) (P11712 whole entry, looked up): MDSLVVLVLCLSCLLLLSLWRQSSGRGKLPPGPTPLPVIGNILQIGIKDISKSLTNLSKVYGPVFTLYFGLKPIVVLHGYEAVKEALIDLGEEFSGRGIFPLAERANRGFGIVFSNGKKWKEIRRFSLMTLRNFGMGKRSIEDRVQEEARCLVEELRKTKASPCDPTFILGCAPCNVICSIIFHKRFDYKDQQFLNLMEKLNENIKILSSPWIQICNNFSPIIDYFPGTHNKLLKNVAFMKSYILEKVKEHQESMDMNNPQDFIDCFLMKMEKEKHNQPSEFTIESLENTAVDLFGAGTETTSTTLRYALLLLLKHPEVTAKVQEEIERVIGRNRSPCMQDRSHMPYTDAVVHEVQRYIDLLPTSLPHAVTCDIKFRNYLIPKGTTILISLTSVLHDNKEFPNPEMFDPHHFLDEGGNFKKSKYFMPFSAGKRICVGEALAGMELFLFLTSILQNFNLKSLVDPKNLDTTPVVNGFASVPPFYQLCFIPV

With `c1cc[c]([Bi]([c]2ccccc2)[c]2ccccc2)cc1`, the Potency result in assay [1], in [2], in [5] and in [9] was “inactive” in each case. Also, the Potency in assay [3] was 61.1 µM (active); in assay [6], 15.4 µM (active); in assay [7], 283 nM (active); in [8] it was 1 µM (active); in [10], 2.24 µM (active). Besides, in assay [4], the compound was called inactive.

As for `Cc1cc(O)c(C(C)C)cc1Cl`, the Potency entry in [1], in [2], in assay [3], in assay [5], in [6] and in [12] was “inactive” each time. Besides, the Potency entry in assay [13], in assay [15] and in assay [10] was “inactive” each time. The max activation in assay [11] was -0.692% (inactive). Moreover, the Potency in assay [14] is 63.3 µM (active) and inactive; in [7], 35.6 µM (active) and 24.5 µM (active); in [8], 14.2 µM (active) and 15.5 µM (active); in assay [9], 20 µM (active) and 15.5 µM (active).

Consider `CN(C(=O)C(Cl)Cl)c1ccc(OC(=O)c2ccco2)cc1`, for which the Potency result in assay [1], in assay [2], in assay [3], in assay [5], in assay [6] and in [14] was “inactive” throughout. In addition, the Potency entry in assay [9], in assay [15] and in assay [10] was “inactive” throughout. The compound was classed as inactive in [4]. In addition, the Potency in assay [8] is 15.5 µM (active).

Regarding `CCC(=O)OC/C=C/c1ccccc1`, the Potency result in assay [2], in assay [16], in assay [3], in [5], in assay [6] and in assay [14] was “inactive” in each case. Also, the Potency result in assay [15] and in assay [10] was “inactive” in each case. Moreover, in assay [4], the call was inactive. Also, the Potency in [7] was 35.6 µM (active) and 71 µM (active); in assay [8], 39.9 µM (active); in [9] it was 63.3 µM (active).

For the compound `CCCCCCCC/C=C\CCCCCCCC(=O)OC`, the Potency entry in [2], in [16], in [3], in assay [5], in [6] and in [14] was “inactive” in each case. The Potency entry in assay [7], in assay [8], in assay [15] and in assay [10] was “inactive” each time. In addition, the outcome in assay [4] was inactive. Further, the Potency in assay [9] was 31.8 µM (active).

`CC(C)C(=O)O`: the Potency entry in assay [2], in assay [16], in assay [3], in assay [5], in assay [6] and in [14] was “inactive” in each case. The Potency entry in assay [7], in [8], in [9], in assay [15] and in [10] was “inactive” in each case. In addition, the result in assay [4] was inactive.

Consider `CCn1cc(C(=O)O)c(=O)c2cc(F)c(N3CCNCC3)nc21`, for which the Potency result in [2], in [16], in [3], in assay [5], in assay [6] and in assay [12] was “inactive” in each case. The Potency entry in assay [13], in assay [14], in assay [8], in assay [9], in assay [15] and in assay [10] was “inactive” throughout. The compound was called inactive in assay [4]. Further, the max activation in assay [11] was -1.42% (inactive).
